Assay outcomes from PubChem BioAssay.
The entries come from a sample that favours hits as a whole.
KDM5B inhibitor: Primary screen for KDM5B Histone Demethylases FDH-coupled qHTS | Lysine-specific demethylase 5B (Homo sapiens), Q9UGL1 | Potency, µM (top dose mostly 57.7 µM), actives largely listed as inhibitors | AID 1347165, 2019 | KDM5B demethylase, FDH-coupled NADH fluorescence (FDH is formaldehyde dehydrogenase) | 220,000 tested, 2.6% active; active = well fitted inhibition curve with a large enough effect; also: 0% is about no effect; nearly all actives have a fitted effect of over 70% in size
Target sequence (Q9UGL1 whole entry, looked up): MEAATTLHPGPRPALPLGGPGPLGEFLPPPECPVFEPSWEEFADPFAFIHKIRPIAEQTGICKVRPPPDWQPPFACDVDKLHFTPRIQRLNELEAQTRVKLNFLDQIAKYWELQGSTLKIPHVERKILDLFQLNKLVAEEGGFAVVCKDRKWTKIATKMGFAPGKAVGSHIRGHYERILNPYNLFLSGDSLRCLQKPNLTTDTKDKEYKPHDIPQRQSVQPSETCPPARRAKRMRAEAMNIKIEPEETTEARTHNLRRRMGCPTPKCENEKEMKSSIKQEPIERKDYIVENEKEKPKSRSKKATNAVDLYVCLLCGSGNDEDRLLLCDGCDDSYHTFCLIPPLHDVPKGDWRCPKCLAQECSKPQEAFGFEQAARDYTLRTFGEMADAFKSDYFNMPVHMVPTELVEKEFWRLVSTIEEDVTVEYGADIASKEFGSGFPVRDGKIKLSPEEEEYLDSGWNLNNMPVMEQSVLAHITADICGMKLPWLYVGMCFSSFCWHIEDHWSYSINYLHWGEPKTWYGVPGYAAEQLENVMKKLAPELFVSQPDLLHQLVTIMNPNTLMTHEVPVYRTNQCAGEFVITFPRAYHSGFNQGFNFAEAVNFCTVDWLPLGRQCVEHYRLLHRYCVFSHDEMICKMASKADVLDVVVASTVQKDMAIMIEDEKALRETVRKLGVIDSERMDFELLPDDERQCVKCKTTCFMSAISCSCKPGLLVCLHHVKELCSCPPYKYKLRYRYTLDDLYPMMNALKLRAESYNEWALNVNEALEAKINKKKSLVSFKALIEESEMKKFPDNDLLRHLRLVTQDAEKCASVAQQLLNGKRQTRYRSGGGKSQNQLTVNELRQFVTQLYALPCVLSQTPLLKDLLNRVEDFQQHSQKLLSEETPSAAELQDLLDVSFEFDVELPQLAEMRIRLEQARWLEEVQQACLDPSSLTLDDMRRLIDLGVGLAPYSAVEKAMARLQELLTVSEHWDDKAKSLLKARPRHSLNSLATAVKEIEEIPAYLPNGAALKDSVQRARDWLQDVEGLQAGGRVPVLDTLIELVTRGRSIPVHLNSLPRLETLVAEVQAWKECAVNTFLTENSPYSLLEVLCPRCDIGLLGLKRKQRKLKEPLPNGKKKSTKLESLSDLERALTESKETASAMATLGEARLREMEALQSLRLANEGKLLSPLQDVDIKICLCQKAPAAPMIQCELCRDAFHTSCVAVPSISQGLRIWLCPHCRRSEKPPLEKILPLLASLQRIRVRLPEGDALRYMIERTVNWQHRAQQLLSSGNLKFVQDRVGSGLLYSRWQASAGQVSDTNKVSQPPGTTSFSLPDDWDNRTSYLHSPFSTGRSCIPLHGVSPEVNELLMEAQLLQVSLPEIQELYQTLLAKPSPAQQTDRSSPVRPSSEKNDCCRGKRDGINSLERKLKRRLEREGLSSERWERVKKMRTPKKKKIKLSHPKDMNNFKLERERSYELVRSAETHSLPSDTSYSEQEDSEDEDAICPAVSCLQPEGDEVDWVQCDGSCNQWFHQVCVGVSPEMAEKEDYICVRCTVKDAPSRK
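KDM5BΔAP (200 nM final) in 50 mM HEPES pH 7.5, 0.01% Tween-20 was preincubated 10 min at RT with compound over a concentration range. Substrate mix (H3K4me3 12.5 µM, α-KG 25 µM, Fe²⁺, ascorbate, NAD⁺, FDH) was added, and NADH fluorescence change over 30 min gave dose-response curves.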
* = called active by the depositor. Potency is read from the fitted curve at half-maximal effect.

CC(C(=O)NC1CCN(Cc2ccccc2)CC1)C1CCOCC1 (stereo not given) was read as KDM5B inhibitor inactive.
For CCc1ncc(-c2c(-c3ccccc3)ncn2CCNc2cccnc2)cn1 the results were KDM5B inhibitor inactive.
Cc1cc(C)n2nc(C(=O)N3CCC4(CC3)C(=O)Nc3ccccc34)cc2n1 was read as KDM5B inhibitor 28µM*.
COc1ccc(NC(=O)c2cc3c(N4CCCC4)nc(C)cn3n2)c(OC)c1 was read as KDM5B inhibitor inactive.
For N#Cc1cccc(-c2cn3c(n2)N(C(=O)Cc2ccsc2)CCC3)c1 the results were KDM5B inhibitor 32µM*.
`CC1(C)CCCN(CC(=O)c2c[nH]c3ccccc23)C1` gave KDM5B inhibitor inactive.
`COc1ccccc1-c1cc(C(=O)NC(C)C)nn2cccc12` gave KDM5B inhibitor inactive.
CCN(c1ccccc1)S(=O)(=O)c1ccc(OC)c(NC(=O)c2nn(C)c(=O)c3ccccc23)c1 was read as KDM5B inhibitor inactive.
`Cc1ccc(S(=O)(=O)N(C)Cc2ccccc2)cc1C(=O)N1CCCCC1` gave KDM5B inhibitor inactive.
`c1cc(-c2ccnc3nc(C4CCC4)nn23)ccn1` gave KDM5B inhibitor 28µM*.
Screening CC(=O)NCC(=O)N1CCCn2cc(-c3ccccc3F)nc21 returned KDM5B inhibitor inactive.
CC(Oc1ccccc1)C(=O)NCc1cccnc1N(C)C (stereo not given) was read as KDM5B inhibitor inactive.
CCOC(=O)/C=c1/s/c(=C/c2ccsc2)c(=O)n1C was read as KDM5B inhibitor inactive.
O=C(c1ccccc1Cl)N1CCc2c(nc3cc(-c4ccccc4)[nH]n3c2=O)C1 was read as KDM5B inhibitor 35µM*.
For COc1ccc(-c2cc(N3CCC(NC(=O)Cc4ccsc4)CC3)n[nH]2)cc1 the results were KDM5B inhibitor inactive.
O=C(CCc1ncc(-c2ccccc2F)o1)N1CCOCC1 was read as KDM5B inhibitor inactive.
Screening Cc1c(C(=O)NCc2ccc(F)cc2)sc2nc(-c3ccc(F)cc3)cn12 returned KDM5B inhibitor inactive.
Screening O=C(c1cccc2[nH]ccc12)N1CC(Oc2ccc(-c3nc(-c4ccccc4)no3)cc2)C1 returned KDM5B inhibitor 11µM*.
`COc1ccccc1-c1ccc2ncc(Nc3ccc(CN4CCN(C)CC4)cc3)n2n1` gave KDM5B inhibitor inactive.
`CCN(CC)S(=O)(=O)c1ccc(N/N=C/c2ccc(C)s2)c([N+](=O)[O-])c1` gave KDM5B inhibitor inactive.
Screening Clc1ccccc1C1(c2ccnc(NCc3ccncc3)n2)CCNCC1 returned KDM5B inhibitor inactive.
For COCCNC(=O)c1cc(-c2ccco2)nc2ccccc12 the results were KDM5B inhibitor inactive.
Screening O=C(NC1CCCCC1)c1cc2n(n1)CC(c1ccc3c(c1)OCO3)OC2 (stereo not given) returned KDM5B inhibitor inactive.
Screening NC(=O)Cc1csc(NC(=O)CCc2ncc(-c3ccccc3)o2)n1 returned KDM5B inhibitor inactive.
Screening COc1ccc(NS(=O)(=O)c2ccc(N/N=C/c3ccc(C)s3)c([N+](=O)[O-])c2)cc1 returned KDM5B inhibitor inactive.
`CCC1Oc2ccc(NC(=O)COC)cc2CN(Cc2ccc(Cl)cc2)C1=O` (stereo not given) gave KDM5B inhibitor inactive.
For c1cc2ccc(CNC3CC3)cc2[nH]1 the results were KDM5B inhibitor inactive.
Screening COC(=O)c1ccccc1NC(=O)Cn1ccn2nc3c(c2c1=O)CCCC3 returned KDM5B inhibitor inactive.
`O=C1NC2(CCN(CC3CCCCC3)C2)Oc2ccccc21` (stereo not given) gave KDM5B inhibitor inactive.
COc1ccc(C(=O)NC2CCN(c3cc(C(F)(F)F)ncn3)CC2)c(C)c1 was read as KDM5B inhibitor inactive.
`COc1cccc(-c2ccc(-c3nc(C4CCOC4)no3)o2)c1` (stereo not given) gave KDM5B inhibitor inactive.
COCCN1CC2(CCC1=O)CCN(C(=O)C(C)SC)CC2 (stereo not given) was read as KDM5B inhibitor inactive.
`CCCN1CCCCC12Cc1ccccc1CN(C(=O)CNC(C)=O)C2` (stereo not given) gave KDM5B inhibitor inactive.
Screening O=C1CC(c2ccccc2)N(Cc2ccc(F)cc2F)CCCCCCN1 (stereo not given) returned KDM5B inhibitor inactive.
`O=C(c1c[nH]c2ccccc12)C(Nc1cccc(CO)c1)c1ccccc1` (stereo not given) gave KDM5B inhibitor inactive.
`Cc1ccc(-c2cc(C(=O)NCc3cnn(C)c3)c3cc(Br)ccc3n2)cc1` gave KDM5B inhibitor inactive.
`C#CCNC(=O)c1nc(-c2cccc(F)c2)c2cnccn12` gave KDM5B inhibitor 35µM*.
`O=C(NCCc1ccccc1)c1cc2n(n1)CC(c1ccc(Cl)cc1)OC2` (stereo not given) gave KDM5B inhibitor inactive.
For O=C(c1ccoc1)N1CCC2(CC1)CC(Cc1ccccc1)CCO2 (stereo not given) the results were KDM5B inhibitor inactive.
Screening CCN1CC(C(=O)N2CCN(Cc3cccc(F)c3)C(=O)C2)CC1=O (stereo not given) returned KDM5B inhibitor inactive.
`CCn1cc(CNC(=O)Nc2ccc(Cl)c(Cl)c2)c(C)n1` gave KDM5B inhibitor inactive.
Screening Cc1ccc(C(=O)N2CCC(c3nc4c(nnn4Cc4ccc5c(c4)OCO5)c(=O)[nH]3)CC2)cc1 returned KDM5B inhibitor inactive.
`CC(C)(Oc1nn(CC2CCOCC2)c2ccccc12)C(=O)Nc1ccccn1` gave KDM5B inhibitor inactive.
COCCNC(=O)CCCN1C(=O)COc2ccc(C(=O)COc3cc(C)ccc3Cl)cc21 was read as KDM5B inhibitor inactive.
`Cc1cc(C=O)[nH]c1C` gave KDM5B inhibitor inactive.
COc1cccc(NC(=O)c2cnc3c(c2)N(Cc2ccccc2)CCC3)c1 was read as KDM5B inhibitor 32µM*.
For COc1cc(-c2onc(C)c2C(=O)NCc2cccc(F)c2F)cc(OC)c1OC the results were KDM5B inhibitor 32µM*.
`CCN1CC(C(=O)N2CCN(CCOc3ccccc3)CC2)CC1=O` (stereo not given) gave KDM5B inhibitor 25µM*.
`CCN(CC)CCNC(=O)c1ccc2c(c1)N(S(C)(=O)=O)CC2` gave KDM5B inhibitor 28µM*.
CN1CCC2(C1)CN(Cc1ccccc1)c1ccc(C(=O)NC3CC3)cc12 (stereo not given) was read as KDM5B inhibitor 35µM*.
For CN1CCN(c2cc(=O)c3ccnc(N4CCOCC4)c3o2)CC1 the results were KDM5B inhibitor inactive.
Screening CC(=O)N1CCN(CC(=O)Nc2c(C#N)c(C)c(C)n2C2CCCCC2)CC1 returned KDM5B inhibitor inactive.
For COC(=O)CC(NC(=O)c1ccc2c(c1)OCCCO2)c1ccc(F)cc1 (stereo not given) the results were KDM5B inhibitor inactive.
Screening CC(C)C(=O)N[C@H]1[C@H](O)[C@H](O)C[C@@H]1c1ccc(N2CCOCC2)nc1 returned KDM5B inhibitor 40µM*.
For Cc1cc(-c2cc3c(n(Cc4cccnc4)c2=O)CCN(C(=O)CCc2ccccc2)C3)ccc1F the results were KDM5B inhibitor 25µM*.
For COCCn1c(C)cc(C(=O)CSc2nnc(CN3CCCC3)n2-c2ccccc2)c1C the results were KDM5B inhibitor inactive.
CN1CCCC1COc1ccc2c(n1)CN(Cc1ccc(F)cc1)C(=O)CO2 (stereo not given) was read as KDM5B inhibitor inactive.
Screening O=C(Nc1ccc([C@H]2OCC(=O)N(Cc3ccc(F)cc3)[C@@H]2CO)cc1)c1ccccc1 returned KDM5B inhibitor inactive.
Screening O=c1c2ccccc2ncn1Cc1coc(-c2cccs2)n1 returned KDM5B inhibitor inactive.
For CCOC(=O)C(C)N1C(=O)S/C(=C/c2ccc(Cl)s2)C1=O (stereo not given) the results were KDM5B inhibitor inactive.
Screening CCOc1ccc(CC(=O)NCCn2ccn3nc(-c4ccc(C)cc4C)cc3c2=O)cc1 returned KDM5B inhibitor inactive.
`COCCOc1cc(-c2noc([C@@H]3CCCN3Cc3ccc(NC(C)=O)cc3)n2)ccn1` gave KDM5B inhibitor inactive.
